Test results as given in article PMC11006913.

Experiments:
Test in all cases: PBM; 200 nM protein, PBS
Conditions in all cases: dsDNA, one strand shown
VENTX = target: T1, VENTX (Homo sapiens, UniProt O95231 78-163, R121Q)
T1 sequence: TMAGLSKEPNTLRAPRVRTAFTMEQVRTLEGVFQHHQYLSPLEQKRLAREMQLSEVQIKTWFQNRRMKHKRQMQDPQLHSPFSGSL

HOXA7 [1] = target: HOXA7 (Homo sapiens, UniProt P31268 116-202)
ALX4 [2] = target: ALX4 (Homo sapiens, UniProt Q9H161 200-286)
PRRX1 [3] = target: PRRX1 (Homo sapiens, UniProt P54821 80-166, F113S)
HOXB6 [4] = target: HOXB6 (Homo sapiens, UniProt P17509 132-218, K202E)
ALX4 [5] = target: ALX4 (Homo sapiens, UniProt Q9H161 200-286, Q225E)
HOXA2 = HOXA2 (Homo sapiens, UniProt O43364 129-215, R185T)
ALX1 [6] = target: ALX1 (Homo sapiens, UniProt Q15699 118-204, L144V)
ALX1 [7] = target: ALX1 (Homo sapiens, UniProt Q15699 118-204, L144R)
MSX2 = MSX2 (Homo sapiens, UniProt P35548 130-214)
VAX1 [8] = target: VAX1 (Homo sapiens, UniProt Q5SQQ9 86-172, T142I)
HOXA7 [9] = target: HOXA7 (Homo sapiens, UniProt P31268 116-202, W177C)
ALX1 [10] = target: ALX1 (Homo sapiens, UniProt Q15699 118-204)
PRRX1 [11] = target: PRRX1 (Homo sapiens, UniProt P54821 80-166)
VAX1 [12] = target: VAX1 (Homo sapiens, UniProt Q5SQQ9 86-172, K157R)
HOXB6 [13] = target: HOXB6 (Homo sapiens, UniProt P17509 132-218)
HOXA4 [14] = target: HOXA4 (Homo sapiens, UniProt Q00056 201-287, W262R)
HOXA4 [15] = target: HOXA4 (Homo sapiens, UniProt Q00056 201-287)
HOXA4 [16] = target: HOXA4 (Homo sapiens, UniProt Q00056 201-287, W262F)
Chain of HOXA4 (Homo sapiens, UniProt Q00056 201-287, W262F) (Q00056 201-287 W262F): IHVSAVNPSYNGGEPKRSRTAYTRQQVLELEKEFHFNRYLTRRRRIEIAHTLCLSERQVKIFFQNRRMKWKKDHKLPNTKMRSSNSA

Chain of ALX4 (Homo sapiens, UniProt Q9H161 200-286) (Q9H161 200-286): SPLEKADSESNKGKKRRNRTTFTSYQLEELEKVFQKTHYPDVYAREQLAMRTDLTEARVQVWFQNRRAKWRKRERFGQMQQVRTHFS
Chain of PRRX1 (Homo sapiens, UniProt P54821 80-166, F113S) (P54821 80-166 F113S): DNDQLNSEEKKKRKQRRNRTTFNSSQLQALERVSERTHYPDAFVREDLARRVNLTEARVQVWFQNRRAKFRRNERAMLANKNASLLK
Chain of MSX2 (P35548 130-214): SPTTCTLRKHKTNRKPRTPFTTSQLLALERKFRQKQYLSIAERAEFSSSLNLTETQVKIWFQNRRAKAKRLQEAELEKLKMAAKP
Chain of HOXB6 (Homo sapiens, UniProt P17509 132-218, K202E) (P17509 132-218 K202E): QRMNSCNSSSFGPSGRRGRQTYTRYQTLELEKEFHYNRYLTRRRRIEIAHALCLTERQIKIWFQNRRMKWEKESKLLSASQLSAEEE
Chain of VAX1 (Homo sapiens, UniProt Q5SQQ9 86-172, K157R) (Q5SQQ9 86-172 K157R): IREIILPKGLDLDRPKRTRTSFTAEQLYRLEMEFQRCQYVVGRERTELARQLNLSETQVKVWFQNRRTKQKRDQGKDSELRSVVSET
Chain of HOXA4 (Homo sapiens, UniProt Q00056 201-287, W262R) (Q00056 201-287 W262R): as the sequence (Q00056 201-287 W262F) above, with F62R counted along it
Chain of HOXA4 (Homo sapiens, UniProt Q00056 201-287) (Q00056 201-287): as the sequence (Q00056 201-287 W262F) above, with F62W counted along it
Chain of HOXA7 (Homo sapiens, UniProt P31268 116-202, W177C) (P31268 116-202 W177C): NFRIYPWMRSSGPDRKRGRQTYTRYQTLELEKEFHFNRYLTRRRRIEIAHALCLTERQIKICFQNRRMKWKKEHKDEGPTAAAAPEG
Chain of HOXB6 (Homo sapiens, UniProt P17509 132-218) (P17509 132-218): as the sequence (P17509 132-218 K202E) above, with E71K counted along it
Chain of ALX4 (Homo sapiens, UniProt Q9H161 200-286, Q225E) (Q9H161 200-286 Q225E): as the sequence (Q9H161 200-286) above, with Q26E counted along it
Chain of ALX1 (Homo sapiens, UniProt Q15699 118-204, L144V) (Q15699 118-204 L144V): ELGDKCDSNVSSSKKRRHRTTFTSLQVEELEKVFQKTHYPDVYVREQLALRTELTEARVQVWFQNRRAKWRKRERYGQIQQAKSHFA
Chain of ALX1 (Homo sapiens, UniProt Q15699 118-204) (Q15699 118-204): as the sequence (Q15699 118-204 L144V) above, with V27L counted along it
Chain of PRRX1 (Homo sapiens, UniProt P54821 80-166) (P54821 80-166): as the sequence (P54821 80-166 F113S) above, with S34F counted along it
Chain of HOXA7 (Homo sapiens, UniProt P31268 116-202) (P31268 116-202): as the sequence (P31268 116-202 W177C) above, with C62W counted along it
Chain of VAX1 (Homo sapiens, UniProt Q5SQQ9 86-172, T142I) (Q5SQQ9 86-172 T142I): as the sequence (Q5SQQ9 86-172 K157R) above, with T57I, R72K counted along it
Chain of ALX1 (Homo sapiens, UniProt Q15699 118-204, L144R) (Q15699 118-204 L144R): as the sequence (Q15699 118-204 L144V) above, with V27R counted along it
Chain of HOXA2 (O43364 129-215 R185T): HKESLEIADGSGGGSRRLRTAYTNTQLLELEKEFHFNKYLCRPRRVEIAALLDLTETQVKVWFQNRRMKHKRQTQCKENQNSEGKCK

Row | Sequence | binding signal (VENTX) | binding signal (HOXA7 [1]) | binding signal (ALX4 [2]) | binding signal (PRRX1 [3]) | binding signal (HOXB6 [4]) | binding signal (ALX4 [5]) | binding signal (HOXA2) | binding signal (ALX1 [6]) | binding signal (ALX1 [7]) | binding signal (MSX2) | binding signal (VAX1 [8]) | binding signal (HOXA7 [9]) | binding signal (ALX1 [10]) | binding signal (PRRX1 [11]) | binding signal (VAX1 [12]) | binding signal (HOXB6 [13]) | binding signal (HOXA4 [14]) | binding signal (HOXA4 [15]) | binding signal (HOXA4 [16])
1 | CAATTACC | 11.7 upbm affinity estimate (log intensity, higher = more binding, comparable within an allelic series) | 11.4 upbm affinity estimate (log intensity, higher = more binding, comparable within an allelic series) | 13.9 upbm affinity estimate (log intensity, higher = more binding, comparable within an allelic series) | 10.9 upbm affinity estimate (log intensity, higher = more binding, comparable within an allelic series) | 9.82 upbm affinity estimate (log intensity, higher = more binding, comparable within an allelic series) | 12.9 upbm affinity estimate (log intensity, higher = more binding, comparable within an allelic series) | 12.6 upbm affinity estimate (log intensity, higher = more binding, comparable within an allelic series) | 11.6 upbm affinity estimate (log intensity, higher = more binding, comparable within an allelic series) | 11.3 upbm affinity estimate (log intensity, higher = more binding, comparable within an allelic series) | 13.8 upbm affinity estimate (log intensity, higher = more binding, comparable within an allelic series) | 12.5 upbm affinity estimate (log intensity, higher = more binding, comparable within an allelic series) | 8.84 upbm affinity estimate (log intensity, higher = more binding, comparable within an allelic series) | 12.4 upbm affinity estimate (log intensity, higher = more binding, comparable within an allelic series) | 13.3 upbm affinity estimate (log intensity, higher = more binding, comparable within an allelic series) | 12.5 upbm affinity estimate (log intensity, higher = more binding, comparable within an allelic series) | 11.8 upbm affinity estimate (log intensity, higher = more binding, comparable within an allelic series) |  |  | 
2 | GCAAGGGC |  |  |  |  |  |  |  |  |  |  |  |  |  |  |  |  | 9.8 upbm affinity estimate (log intensity, higher = more binding, comparable within an allelic series) | 9.73 upbm affinity estimate (log intensity, higher = more binding, comparable within an allelic series) | 9.87 upbm affinity estimate (log intensity, higher = more binding, comparable within an allelic series)
3 | AAATTAAT |  | 11.3 upbm affinity estimate (log intensity, higher = more binding, comparable within an allelic series) | 14 upbm affinity estimate (log intensity, higher = more binding, comparable within an allelic series) | 11.2 upbm affinity estimate (log intensity, higher = more binding, comparable within an allelic series) | 10.1 upbm affinity estimate (log intensity, higher = more binding, comparable within an allelic series) | 13.3 upbm affinity estimate (log intensity, higher = more binding, comparable within an allelic series) |  | 11.9 upbm affinity estimate (log intensity, higher = more binding, comparable within an allelic series) | 11.6 upbm affinity estimate (log intensity, higher = more binding, comparable within an allelic series) | 13.4 upbm affinity estimate (log intensity, higher = more binding, comparable within an allelic series) | 12.5 upbm affinity estimate (log intensity, higher = more binding, comparable within an allelic series) | 8.83 upbm affinity estimate (log intensity, higher = more binding, comparable within an allelic series) | 12.5 upbm affinity estimate (log intensity, higher = more binding, comparable within an allelic series) | 13.3 upbm affinity estimate (log intensity, higher = more binding, comparable within an allelic series) | 12.4 upbm affinity estimate (log intensity, higher = more binding, comparable within an allelic series) | 11.8 upbm affinity estimate (log intensity, higher = more binding, comparable within an allelic series) | 10.6 upbm affinity estimate (log intensity, higher = more binding, comparable within an allelic series) | 13.6 upbm affinity estimate (log intensity, higher = more binding, comparable within an allelic series) | 11.5 upbm affinity estimate (log intensity, higher = more binding, comparable within an allelic series)
4 | CCAATTAA | 12.2 upbm affinity estimate (log intensity, higher = more binding, comparable within an allelic series) | 11.5 upbm affinity estimate (log intensity, higher = more binding, comparable within an allelic series) | 14.3 upbm affinity estimate (log intensity, higher = more binding, comparable within an allelic series) | 11.6 upbm affinity estimate (log intensity, higher = more binding, comparable within an allelic series) | 10 upbm affinity estimate (log intensity, higher = more binding, comparable within an allelic series) | 14.1 upbm affinity estimate (log intensity, higher = more binding, comparable within an allelic series) | 12.9 upbm affinity estimate (log intensity, higher = more binding, comparable within an allelic series) | 12.2 upbm affinity estimate (log intensity, higher = more binding, comparable within an allelic series) | 11.9 upbm affinity estimate (log intensity, higher = more binding, comparable within an allelic series) | 14.2 upbm affinity estimate (log intensity, higher = more binding, comparable within an allelic series) | 12.7 upbm affinity estimate (log intensity, higher = more binding, comparable within an allelic series) | 8.83 upbm affinity estimate (log intensity, higher = more binding, comparable within an allelic series) | 12.8 upbm affinity estimate (log intensity, higher = more binding, comparable within an allelic series) | 13.6 upbm affinity estimate (log intensity, higher = more binding, comparable within an allelic series) | 13 upbm affinity estimate (log intensity, higher = more binding, comparable within an allelic series) | 11.9 upbm affinity estimate (log intensity, higher = more binding, comparable within an allelic series) | 10.6 upbm affinity estimate (log intensity, higher = more binding, comparable within an allelic series) | 13.6 upbm affinity estimate (log intensity, higher = more binding, comparable within an allelic series) | 11.3 upbm affinity estimate (log intensity, higher = more binding, comparable within an allelic series)
5 | ATAATTGA |  | 11.2 upbm affinity estimate (log intensity, higher = more binding, comparable within an allelic series) | 14 upbm affinity estimate (log intensity, higher = more binding, comparable within an allelic series) | 11.5 upbm affinity estimate (log intensity, higher = more binding, comparable within an allelic series) | 10 upbm affinity estimate (log intensity, higher = more binding, comparable within an allelic series) | 13.3 upbm affinity estimate (log intensity, higher = more binding, comparable within an allelic series) |  | 11.7 upbm affinity estimate (log intensity, higher = more binding, comparable within an allelic series) | 11.5 upbm affinity estimate (log intensity, higher = more binding, comparable within an allelic series) | 13.8 upbm affinity estimate (log intensity, higher = more binding, comparable within an allelic series) |  | 8.94 upbm affinity estimate (log intensity, higher = more binding, comparable within an allelic series) | 12.3 upbm affinity estimate (log intensity, higher = more binding, comparable within an allelic series) | 13.5 upbm affinity estimate (log intensity, higher = more binding, comparable within an allelic series) |  | 11.7 upbm affinity estimate (log intensity, higher = more binding, comparable within an allelic series) | 10.6 upbm affinity estimate (log intensity, higher = more binding, comparable within an allelic series) | 13.7 upbm affinity estimate (log intensity, higher = more binding, comparable within an allelic series) | 11.3 upbm affinity estimate (log intensity, higher = more binding, comparable within an allelic series)
